From PubChem BioAssay AID1159580 (chemical genetic matrix, 2015)
Among all 5,500 compounds or so, about 2,000 (36%) were called active. Inconclusive results (about 18%) are left out. No stated cut-off is given here; in the data, active means normalized growth mostly below about 0.91 (no sharp cut-off); inconclusive means no clear call, values can overlap the other calls; inactive means mostly above about 0.92. The list shows a part of the results.

Test: chemical genetic growth profiling, strain panel (AID 1159580);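 further: tested at 20 µM; growth read once vehicle control cultures reached saturation at 30 °C; 1 = growth at the plate median or of vehicle wells; lower values mean less growth of the strain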
Details: growth OD
[1] = S. cerevisiae deletion strains, locus YHR030C, strain SLT2, active compounds read low
[2] = S. cerevisiae deletion strains, locus YAL013W, strain DEP1, active compounds read low
[3] = S. cerevisiae deletion strains, locus YBR229C, strain ROT2, active compounds read low
[4] = S. cerevisiae deletion strains, locus YDL101C, strain DUN1, active compounds read low
[5] = S. cerevisiae deletion strains, locus YDL134C, strain PPH21, active compounds read low
[6] = S. cerevisiae deletion strains, locus YDR150W, strain NUM1, active compounds read low
[7] = S. cerevisiae deletion strains, locus YEL061C, strain CIN8, active compounds read low
[8] = S. cerevisiae deletion strains, locus YGR078C, strain PAC10, active compounds read low
[9] = S. cerevisiae deletion strains, locus YGR229C, strain SMI1, active compounds read low
[10] = S. cerevisiae deletion strains, locus YHR087W, strain rtc3, active compounds read low
[11] = S. cerevisiae deletion strains, locus YJL187C, strain SWE1, active compounds read low
[12] = S. cerevisiae deletion strains, locus YJR043C, strain POL32, active compounds read low
[13] = S. cerevisiae deletion strains, locus YJR075W, strain HOC1, active compounds read low
[14] = S. cerevisiae deletion strains, locus YKL190W, strain CNB1, active compounds read low
[15] = S. cerevisiae deletion strains, locus YLR039C, strain RIC1, active compounds read low
[16] = S. cerevisiae deletion strains, locus YLR058C, strain SHM2 (second series), active compounds read low
[17] = S. cerevisiae deletion strains, locus YLR085C, strain ARP6, active compounds read low
[18] = S. cerevisiae deletion strains, locus YLR262C, strain YPT6, active compounds read low
[19] = S. cerevisiae deletion strains, locus YML094W, strain GIM5, active compounds read low
[20] = S. cerevisiae deletion strains, locus YMR219W, strain ESC1, active compounds read low
[21] = S. cerevisiae deletion strains, locus YMR263W, strain SAP30, active compounds read low
[22] = S. cerevisiae deletion strains, locus YNL153C, strain GIM3, active compounds read low
[23] = S. cerevisiae deletion strains, locus YNL298W, strain CLA4 (second series), active compounds read low
[24] = S. cerevisiae deletion strains, locus YNL322C, strain KRE1, active compounds read low
[25] = S. cerevisiae deletion strains, locus YNR030W, strain Alg12, active compounds read low
[26] = S. cerevisiae deletion strains, locus YPL055C, strain LGE1, active compounds read low
[27] = S. cerevisiae deletion strains, locus YPL241C, strain CIN2, active compounds read low
[28] = S. cerevisiae deletion strains, locus YPR135W, strain CTF4, active compounds read low
[29] = S. cerevisiae strains, strain wild type, active compounds read low

Measured: normalized growth

CN(C(=O)C(Cl)Cl)c1ccc(OC(=O)c2ccco2)cc1
inactive: [1] 0.959 | S. cerevisiae deletion strains, locus YHR079C, strain IRE1, active compounds read low 0.98 | S. cerevisiae deletion strains, locus YJL095W, strain BCK1, active compounds read low 0.973 | S. cerevisiae deletion strains, locus YJR066W, strain TOR1, active compounds read low 0.915 | S. cerevisiae deletion strains, locus YLR113W, strain HOG1, active compounds read low 1.05 | S. cerevisiae deletion strains, locus YNL183C, strain NPR1, active compounds read low 0.96 | S. cerevisiae deletion strains, locus YOR231W, strain MKK1, active compounds read low 0.975 | S. cerevisiae deletion strains, locus YPL256C, strain CLN2, active compounds read low 1

CC(C)S(=O)(=O)c1csc(C(N)=O)c1Cl
inactive: [2] 1.01 | [3] 1.02 | S. cerevisiae deletion strains, locus YCL061C, strain MRC1, active compounds read low 1.02 | [4] 0.989 | [5] 1.01 | [6] 0.958 | [7] 1.04 | [8] 1 | [9] 1 | [1] 1.09 | [10] 1 | [11] 0.983 | [12] 1.01 | [13] 1.01 | [14] 1.01 | [15] 1.05 | [16] 1.01 | [17] 1.02 | [18] 1.05 | [19] 0.996 | [20] 1.01 | [21] 0.996 | S. cerevisiae deletion strains, locus YMR307W, strain GAS1, active compounds read low 1.01 | [22] 1 | [23] 1.04 | [24] 1.01 | [25] 1.03 | [26] 0.954 | [27] 0.991 | [28] 1.07 | [29] 1.02

COC(=O)c1scc(S(=O)(=O)C(C)C)c1N/N=C(/C#N)C(=O)c1ccccc1
active: [24] 0.942
inactive: [2] 0.965 | [3] 0.974 | [4] 0.986 | [5] 0.974 | [6] 0.973 | [7] 0.965 | [8] 0.969 | [9] 0.971 | [1] 0.929 | [10] 0.927 | [11] 1.03 | [12] 0.995 | [13] 0.961 | [14] 0.976 | [15] 0.902 | [16] 0.954 | [17] 1.06 | [18] 0.839 | [19] 1.04 | [20] 0.95 | [21] 0.905 | [22] 0.998 | [23] 0.983 | [25] 1.01 | S. cerevisiae deletion strains, locus YOL006C, strain TOP1, active compounds read low 0.923 | [26] 0.885 | [27] 1.02 | [28] 0.928 | [29] 0.967
